Shown are actives, neighbours in structure and some others; about 2.3% of the full set was active somewhere.
CHO-K1 Ca antag = nonselective inhibitor or artifact in parental CHO-K1 cells; ATP-induced calcium, Fluo-8 fluorescence; inhibition, % at 3 µM; 360,000 tested, 0.6% active; AID 602250;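 active means inhibition above a per-plate cutoff, the plate's mean sample inhibition plus 3 SD, cut at about 24% in these data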;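 further: 0% = DMSO plus EC80 ATP and 100% = DMSO alone without ATP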
M1 PAM = potentiates human M1 receptor response to acetylcholine | activation, % at 3 µM | 360,000 tested, 0.088% active | P11229 | CHO-K1 hM1, Fluo-8 calcium fluorescence, ACh EC20; 0% = ACh EC20, 100% = maximal ACh; in the data active means activation above about 19%, passing the limit was not always enough
Target sequence (P11229 whole entry, looked up): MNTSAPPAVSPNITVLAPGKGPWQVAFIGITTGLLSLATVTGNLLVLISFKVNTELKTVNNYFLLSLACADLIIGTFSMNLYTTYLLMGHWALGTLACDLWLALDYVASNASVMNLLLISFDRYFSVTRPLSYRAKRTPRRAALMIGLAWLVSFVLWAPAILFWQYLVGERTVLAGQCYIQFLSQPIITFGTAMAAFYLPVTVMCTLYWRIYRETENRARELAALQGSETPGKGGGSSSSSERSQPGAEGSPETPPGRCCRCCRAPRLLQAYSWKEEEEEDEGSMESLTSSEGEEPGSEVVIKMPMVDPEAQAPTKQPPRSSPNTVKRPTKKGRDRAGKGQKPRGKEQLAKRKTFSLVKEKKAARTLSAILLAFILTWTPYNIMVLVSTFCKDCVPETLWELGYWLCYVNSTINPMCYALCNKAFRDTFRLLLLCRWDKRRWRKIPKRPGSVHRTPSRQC
CHO-K1 Ca PAM = nonselective activator or artifact in parental CHO-K1 calcium assay; ATP EC20, Fluo-8 calcium fluorescence; 0% at ATP EC20, 100% at ATP max; activation, % at 3 µM; 360,000 tested, 0.02% active; AID 602247;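 active means activation above the run cutoff, the mean activation of all test compounds plus 3 SD, cut at about 40% in these data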;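 further: peak over basal fluorescence ratio in a 140 s read after ATP addition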
M1 antag = blocks human M1 muscarinic receptor | 360,000 tested, 1.3% active | P11229 | inhibition, % at 3 µM | CHO-K1 hM1, Fluo-8 calcium fluorescence, ACh EC80 antagonist;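 active means percent inhibition above its own plate's cutoff, namely the mean of that plate's compound wells plus 3 SD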;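 further: peak over basal fluorescence ratio during 140 s after agonist addition; 0% = ACh EC80 plus DMSO and 100% = DMSO alone without agonist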
CHO-K1 Ca ag = counter-screen for M1 agonists: effect in parental CHO-K1 cells; Fluo-8 calcium fluorescence; scaled to maximal ATP response, vehicle zero; activation, % at 3 µM; 360,000 tested, 0.48% active; AID 602248; in the data active means activation above about 15%;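 further: untransfected CHO-K1 host cells lacking M1 receptor as counterscreen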
M1 ag = human M1 muscarinic receptor agonism | P11229 | CHO-K1 hM1, Fluo-8 calcium fluorescence, agonist mode; 0% DMSO, 100% acetylcholine EC100 | activation, % at 3 µM | 360,000 tested, 0.33% active | AID 588814;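 active means activation above the run's mean compound activation plus 3 SD, cut at about 16% in these data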;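 further: peak over basal fluorescence ratio within a 140 s kinetic read after compound addition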
Numbers without * were called inactive.

SMILES | CHO-K1 Ca antag | M1 PAM | CHO-K1 Ca PAM | M1 antag | CHO-K1 Ca ag | M1 ag
CN1CCC2(CC1)N=C(c1ccc(F)cc1)C(=S)N2 | -0.6 | -36.6 | 1.5 | 26.1* | -0.3 | -15.6
O=C1c2ccccc2-n2nnnc2C2c3ccccc3-n3nncc3CN12 (stereo unspecified) | 12.1 | 3.9 | -3.6 | -1.1 | 0.1 | -3.1
CN1CCC(OC(=O)C2c3ccccc3Oc3ccccc32)CC1 | -17.8 | -21.3 | 22.6 | 98.8* | 0.9 | -6.9
Brc1ccc2c(c1)CN(CC1CCCCC1)Cc1cnnn1-2 | -4.3 | 9.3 | 18.8 | -12.4 | -0.1 | 13.6
O=C(c1ccc(Cl)cc1)C1CCCN(Cc2ccc3ncccc3c2)C1 (stereo unspecified) | -5.6 | -19.9 | 2.5 | 80.6* | 7.5 | 0.3
OC(CC#CCN1CCCCCC1)(c1ccccc1)C1CCCC1 (stereo unspecified) | 16.6 | -30.0 | -14.9 | 99.5* | 16.5* | -6.5
Cc1ccnc(NC(=O)CCCc2ccc(N(CCCl)CCCl)cc2)n1 | -2.6 | 0.2 | 2.8 | -5.2 | 0.7 | -3.4
COc1ccc(CN2Cc3cc(-c4ccc(OC)cc4)ccc3-n3nncc3C2)cc1 | 5.6 | -3.1 | 12.0 | 12.6 | 1.0 | -6.8
COc1cccc(C(=O)C2CCCN(Cc3cccc(C)n3)C2)c1 (stereo unspecified) | 6.8 | -29.9 | -3.0 | 27.0* | 0.3 | -12.0
CC1(C)CN=C(Nc2ccc(F)c(Cl)c2)S1 | -14.5 | 0.7 | 11.4 | -9.9 | 29.8* | 12.5
Cc1nc2cc([N+](=O)[O-])ccc2c(=O)n1-c1cccc(Br)c1 | -9.1 | 6.4 | 13.9 | -17.4 | 5.1 | 0.0
O=C(Cc1c[nH]c2ccccc12)NNCc1ccc(N(CCCl)CCCl)cc1 | -9.2 | 4.7 | 6.7 | -12.7 | -0.1 | 3.3
O=P(O)(O)CN1CCNCCN(CP(=O)(O)O)CCNCC1 | -12.4 | 6.2 | 9.7 | -17.6 | 1.5 | -2.3
CC(C)(C)C(=O)OC[N+](C)(C)CCOC(=O)C(O)(c1ccccc1)C1CCCC1 (stereo unspecified) | -16.2 | -25.2 | 23.8 | 98.2* | 1.0 | -6.6
COc1ccc(-n2c(O)c(/C=C/C=Nc3ccccc3)c(=O)[nH]c2=O)cc1 | 17.3 | -10.7 | -17.5 | 16.8 | 23.4* | 22.5*
COC1=CC(=O)OC(/C=C/c2ccccc2)C1 (stereo unspecified) | 45.6* | -3.0 | -8.9 | -20.9 | 0.4 | -1.3
CN1OCC2Cn3c(nc4ccccc43)C21 (stereo unspecified) | -8.5 | 27.2* | -2.1 | -12.8 | -0.2 | 5.4
CCc1ccc2nc(N3CCC(C(=O)N4CCC5(CC4)OCCO5)CC3)sc2c1 | 11.4 | -26.1 | 7.4 | 40.6* | 3.5 | -7.8
O=C(COc1ccc(Cl)cc1)N(c1ccccc1Cl)C1CN2CCC1CC2 (stereo unspecified) | 10.3 | -24.8 | -11.9 | 74.6* | 1.8 | -6.4
O=C(O)c1cccc(NC(=O)N2C[C@H]3C[C@@H](C2)c2cccc(=O)n2C3)c1 | -1.9 | 1.2 | 20.5 | -1.7 | 0.4 | -2.7
S=C(NCCc1ccccc1)N1Cc2cc(Br)ccc2-n2nncc2C1 | 26.9* | -10.0 | -7.6 | 17.9 | 0.0 | -10.0
O=C(NCC1=C(c2ccc3ccccc3c2)C[C@@H]2CC[C@H]1N2Cc1ccco1)c1ccncc1 | 8.8 | -24.2 | -12.5 | 25.4 | 0.4 | -10.8
CCCc1cc(=O)oc2cc(OCC(=O)N3CCN(Cc4ccc5c(c4)OCO5)CC3)ccc12 | -13.0 | 0.8 | 17.1 | -10.9 | 3.7 | -3.1
CCN(CC)CCCOC(=O)C(OC(C)C)(c1ccccc1)c1ccccc1 | -4.9 | -32.5 | 18.3 | 101.8* | 4.4 | -10.4
CN1CCN(CCC(=O)OC2CC3CCC(C2)N3C)CC1 (stereo unspecified) | 6.5 | -3.5 | -2.5 | -10.1 | 0.4 | -4.3
SMILES | CHO-K1 Ca antag | M1 PAM | CHO-K1 Ca PAM | M1 antag | CHO-K1 Ca ag | M1 ag
C#CCOC(=O)C1=CCCN(C)C1 | -11.5 | -13.6 | 16.6 | 83.4 | 0.6 | 106.0*
N#Cc1ccc(CN2Cc3ccccc3-n3nncc3C2)cc1 | 15.9 | 4.8 | -8.2 | -2.8 | 0.2 | -2.0
O=C1NCN(c2ccccc2)C12CCN(C(c1ccnc3ccccc13)c1nnnn1Cc1ccccc1)CC2 (stereo unspecified) | 7.3 | -12.0 | 1.9 | 4.0 | 3.7 | -1.3
O=C1CC(c2cccnc2)=NN1c1ccc(Cl)cc1Cl | -0.3 | 3.8 | 2.8 | -9.1 | 0.5 | -2.9
O=[N+]([O-])c1ccc(N2CCCNCC2)c2ncccc12 | -7.0 | -24.0 | 13.2 | 82.0* | 0.6 | -7.5
N#Cc1ccc(NC(=O)CN2CCCC2)cc1Cl | -13.9 | 1.2 | 9.5 | -0.8 | 2.9 | -5.0
N#Cc1ccc(NC(=O)CN2C(=O)NC3(CCCCCCC3)C2=O)cc1Cl | -15.4 | -0.4 | 14.1 | -0.8 | 0.5 | -4.7
Clc1ccc2c(c1)C(c1ccccc1Cl)=NCc1nnc(N3CCN(CCSc4ccccc4)CC3)n1-2 | -8.8 | 8.5 | 17.1 | -2.5 | -0.3 | 1.5
CC1=C2[C@H]3OC(=O)[C@@H](C)[C@@H]3CC[C@@]2(C)C=CC1=O | 5.8 | -3.7 | -11.2 | 1.1 | 0.2 | 0.2
Cc1ccc(C(C)C)c(OCC#CCN2CCCC2)c1 | -13.4 | -22.4 | 22.4 | 89.6* | 3.3 | -5.7
COc1cc(CN2CC=C(c3ccc(F)cc3)CC2)cc(OC)c1 | -2.4 | -25.4 | -6.8 | 30.8* | 0.9 | -10.2
CN1CCN(C(=O)COc2ccc(Oc3ccccc3)cc2)CC1 | -17.6 | 7.8 | 10.3 | -2.3 | 2.0 | -14.5
O=C(c1cc(F)ccc1F)C1CCCN(CCCc2ccccc2)C1 (stereo unspecified) | 3.7 | -25.8 | -1.6 | 35.6* | -0.2 | -9.0
CCOc1cc2c(cc1OCC)-n1cccc1C(c1cccc(F)c1)NC2 (stereo unspecified) | -5.1 | 3.1 | 7.5 | -3.7 | 1.0 | -5.5
O=C(O)c1cc[c]([Hg][Cl])cc1 | 14.5 | -11.1 | -3.5 | 47.4 | 0.4 | 2.1
CC(=O)N1CCN(Cc2ccc(Cl)nc2)CC1 | -5.8 | 28.4* | 9.3 | -2.3 | 0.8 | -2.7
CN(C(=O)Cc1ccc2c(c1)OCO2)C1CCCN(Cc2ccccc2F)C1 (stereo unspecified) | 0.4 | -26.7 | 12.8 | 46.4* | 0.6 | -6.8
N#CC12CC(=O)N1Cc1cnnn1-c1ccccc12 (stereo unspecified) | 7.5 | 10.3 | 15.7 | -11.9 | 0.6 | -1.2
O=C(c1ccc(C(F)(F)F)cc1)C1CCCN(Cc2ccncc2)C1 (stereo unspecified) | 5.5 | -20.1 | 3.9 | 24.5 | 10.3 | -5.1
CN(C)c1cc[n+](CC(O)C[n+]2ccc(N(C)C)cc2)cc1 | -1.5 | -5.0 | 6.6 | 3.3 | 0.1 | -10.4

Screening data deposited in PubChem by The Scripps Research Institute Molecular Screening Center.
